Reference: PubChem BioAssay (NCATS)
Values joined by “and” are separate entries in the source; they are usually repeats but may differ in a detail not shown here. Equal entries are not always repeated. Records with an inconclusive call do not appear. Entries that show only a call come without a potency. A number with no mark means an inactive call. Active and inactive are the calls of the source. Calls follow the shape of the dose curve; as a rule, active = well fitted curve in the direction sought with a large enough effect; inconclusive = small, poorly fitted or top-dose-only effect, or another doubt; inactive = no such curve, though single readings can be large; an effect the other way counts as inactive or inconclusive.

Assays:
[1] = target: Cytochrome P450 3A7 (Homo sapiens) (UniProt P24462); assay: Cytochrome P450 family 3 subfamily A member 7 (CYP3A7) small molecule antagonists: luciferase biochemical qHTS assay (AID 1963596); settings: P450-Glo CYP3A7 enzyme luminescence, 1 h; series mostly up to 57.4 µM; also: nearly all actives have a fitted effect of over 40% in size
Outline: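 P450-Glo luminescent assay: CYP3A7 enzyme converts a proluciferin substrate to luciferin, detected by luciferase reagent; light proportional to activity. Compounds in DMSO preincubated 10 min with enzyme-substrate mix at room temperature, then NADPH regeneration added for 1 h.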

[2] = Viability qHTS for spleen associated tyrosine kinase inhibitor (SYKi) naive MV4-11 cells (AID 1963823); settings: MV4-11 AML viability, CellTiter-Glo luminescence, 72 h; series mostly up to 45 µM; also: nearly all actives have a fitted effect of over 40% in size
Outline: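 SYK inhibitor-naive MV4-11 cells, 500 per well, exposed to compounds for 72 hr at 37 C, 5% CO2. Viability read as CellTiter-Glo luminescence after 10 min at room temperature.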

[3] = Viability qHTS for spleen associated tyrosine kinase inhibitor (SYKi) drug resistant MV4-11 cells (AID 1963824); settings: SYKi-resistant MV4-11 viability, CellTiter-Glo, 72 h; series mostly up to 45 µM; also: nearly all actives have a fitted effect of over 35% in size
Outline: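 SYK-inhibitor-resistant MV4-11 AML cells were seeded at 500 per well onto compound and cultured 72 hours (37 °C, 5% CO2). CellTiter-Glo was then added, and after 10 min at room temperature, luminescence gave viability.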

[4] = Quantitative highthroughput screen to assess conditional lethalithy of NOMO1 cells grown in RPMI1640 with untreated serum (RPMI+s) (AID 1963876); settings: NOMO1 AML cells in RPMI+serum, CellTiter-Glo viability, 48 h; series mostly up to 45.8 µM; also: nearly all actives have a fitted effect of over 35% in size
Outline: (§1)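 Each medium arm—HPLM with 10% dialyzed FBS, or RPMI1640 with 5 mM glucose and 10% untreated or dialyzed FBS—was screened against an 11-point, 3-fold compound titration for 48 h at 37 °C, with CellTiter-Glo luminescence as endpoint.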

[5] = Quantitative highthroughput screen to assess conditional lethalithy of NOMO1 cells grown in RPMI1640 with dialyzed fetal bovine serum (RPMI+ds) (AID 1963877); settings: NOMO1 in RPMI+dialyzed FBS viability, ATP luminescence, 48 h; series mostly up to 45.8 µM; also: nearly all actives have a fitted effect of over 30% in size
Outline: as §1

[6] = Quantitative highthroughput screen to assess conditional lethalithy of NOMO1 cells grown in Human Plasma-Like Medium with dialyzed fetal bovine serum (HPLM+ds) (AID 1963878); settings: NOMO1 AML cells in HPLM+ds, CellTiter-Glo viability, 48 h; series mostly up to 45.8 µM; also: nearly all actives have a fitted effect of over 35% in size
Outline: as §1

[7] = Quantitative highthroughput screen to assess conditional lethalithy of P12 Ichikawa cells grown in Human Plasma-Like Medium with dialyzed fetal bovine serum (HPLM+ds) (AID 1963879); settings: ATP luminescence, 48 h; Potency: viability; series mostly up to 45.8 µM; also: nearly all actives have a fitted effect of over 35% in size
Outline: as §1

[8] = Quantitative highthroughput screen to assess conditional lethalithy of P12 Ichikawa cells grown in RPMI1640 with dialyzed fetal bovine serum (RPMI+ds) (AID 1963880); settings: ATP luminescence, 48 h; Potency: P12-Ichikawa viability; series mostly up to 45.8 µM; also: nearly all actives have a fitted effect of over 35% in size
Outline: as §1

[9] = Quantitative highthroughput screen to assess conditional lethalithy of P12 Ichikawa cells grown in RPMI1640 with untreated serum (RPMI+s) (AID 1963881); settings: ATP luminescence, 48 h; Potency: viability; series mostly up to 45.8 µM; also: nearly all actives have a fitted effect of over 35% in size
Outline: as §1

[10] = Quantitative highthroughput screen to assess conditional lethalithy of SEM cells grown in Human Plasma-Like Medium with dialyzed fetal bovine serum (HPLM+ds) (AID 1963882); settings: SEM B-ALL cells in HPLM+ds, CellTiter-Glo viability, 48 h; series mostly up to 45.8 µM; also: nearly all actives have a fitted effect of over 35% in size
Outline: as §1

[11] = Quantitative highthroughput screen to assess conditional lethalithy of SEM cells grown in RPMI1640 with unreated serum (RPMI+s) (AID 1963883); settings: SEM B-ALL cells, CellTiter-Glo viability, 48 h; series mostly up to 45.8 µM; also: nearly all actives have a fitted effect of over 35% in size
Outline: as §1

[12] = Quantitative highthroughput screen to assess conditional lethalithy of SEM cells grown in RPMI1640 with dialyzed fetal bovine serum (RPMI+ds) (AID 1963884); settings: SEM B-ALL cells, RPMI+dialyzed FBS, CellTiter-Glo viability, 48 h; series mostly up to 45.8 µM; also: nearly all actives have a fitted effect of over 35% in size
Outline: as §1

[13] = Cellular viability qHTS for adrenocortical cancer (ACC) cell line SW-13 (AID 1963989); settings: SW-13 ACC cells viability, CellTiter-Glo, 48 h; activity (max response): stronger effect = lower value; also: nearly all actives have a fitted effect of over 65% in size;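 as to activity (max response): cells grown in serum-free medium with ITS supplement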
Outline: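 Luminescent ATP read-out (CellTiter-Glo, 20 min at room temperature) measured metabolically competent SW-13 cells after 48 h compound treatment. Final concentrations spanned up to 46 uM; bortezomib served as positive control.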

[14] = Cellular viability qHTS for adrenocortical cancer (ACC) cell line NCI-H295R (AID 1963990); settings: CellTiter-Glo ATP luminescence, 48 h; series mostly up to 46.1 µM; also: nearly all actives have a fitted effect of over 60% in size
Outline: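 IC50 and maximal efficacy derive from four-parameter logistic modelling of titration curves, with reads scaled between DMSO-only wells (0%) and doxorubicin hydrochloride (100% inhibition). Compounds spanned up to 46 uM over 48 h.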
Potency is read from the fitted curve at half-maximal effect.

Chain of Cytochrome P450 3A7 (Homo sapiens) (P24462 whole entry, looked up): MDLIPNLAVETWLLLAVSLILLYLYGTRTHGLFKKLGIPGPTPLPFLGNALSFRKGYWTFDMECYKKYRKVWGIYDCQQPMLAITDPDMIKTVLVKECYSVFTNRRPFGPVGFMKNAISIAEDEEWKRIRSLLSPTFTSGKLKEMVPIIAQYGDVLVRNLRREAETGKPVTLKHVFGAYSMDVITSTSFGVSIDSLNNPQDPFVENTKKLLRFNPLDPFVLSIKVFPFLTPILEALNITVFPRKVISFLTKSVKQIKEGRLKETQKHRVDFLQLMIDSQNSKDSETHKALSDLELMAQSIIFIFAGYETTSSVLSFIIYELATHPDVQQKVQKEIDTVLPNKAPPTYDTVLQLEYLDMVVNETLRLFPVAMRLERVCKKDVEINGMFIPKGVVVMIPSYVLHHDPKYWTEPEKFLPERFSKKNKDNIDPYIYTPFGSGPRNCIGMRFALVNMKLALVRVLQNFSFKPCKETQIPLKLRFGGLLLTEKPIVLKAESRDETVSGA

Structure (SMILES) | Potency [1] | Potency [2] | Potency [3] | Potency [4] | Potency [5] | Potency [6] | Potency [7] | Potency [8] | Potency [9] | Potency [10] | Potency [11] | Potency [12] | activity (max response) [13] | Potency [14] | Potency [13]
CCOC(=O)C(C)(C)Oc1ccc(Cl)cc1 | inactive | inactive | inactive | inactive | inactive | inactive | inactive | inactive | inactive | inactive | inactive | inactive | 0.705% and -17.8% | inactive | –
CC(=O)OCC(CCn1cnc2cnc(N)nc21)COC(C)=O | inactive | inactive | inactive | inactive | inactive | inactive | inactive | inactive | inactive | inactive | inactive | inactive | 5.15% and -10.4% | inactive | –
CC(=O)c1cnc2ccc(-c3cc(Cl)c(O)c(Cl)c3)nc2c1NC1CCC(CN(C)C)CC1 (stereo not drawn) | inactive | 4.7 nM (active) and 0.8 nM (active) | 11.9 nM (active) and 2.9 nM (active) | 0.132 µM (active) | 0.132 µM (active) | 0.066 µM (active) | – | – | 0.148 µM (active) | 0.0741 µM (active) | 0.0741 µM (active) | 0.0588 µM (active) | – | 212 nM (active) | 75.1 nM (active)
N#Cc1ccc(C(c2ccc(C#N)cc2)n2cncn2)cc1 | inactive | inactive | inactive | inactive | inactive | inactive | – | inactive | inactive | inactive | – | inactive | 2.79% | inactive | –
CCCCOc1c(C(=O)c2c(F)cc(C)cc2F)cnc2n[nH]cc12 | inactive | 651 nM (active) and 1.32 µM (active) | 461 nM (active) and 468 nM (active) | inactive | inactive | inactive | inactive | inactive | inactive | – | – | – | -11.6% | – | –
NS(=O)(=O)c1cc2c(cc1Cl)NC(C(Cl)Cl)NS2(=O)=O (stereo not drawn) | inactive | inactive | inactive | inactive | inactive | inactive | – | inactive | inactive | inactive | inactive | inactive | 15.1% and 11.4% | inactive | –
COc1cc(Nc2c(C#N)cnc3cc(OCCCN4CCN(C)CC4)c(OC)cc23)c(Cl)cc1Cl | 15.5 µM (active) | 944 nM (active) and 1.3 µM (active) and 1.18 µM (active) | 944 nM (active) and 1.16 µM (active) and 590 nM (active) | 7.43 µM (active) | 8.33 µM (active) | 3.72 µM (active) | – | 5.26 µM (active) | 4.69 µM (active) | 1.66 µM (active) | 1.87 µM (active) | 2.35 µM (active) | – | 4.61 µM (active) and 3.55 µM (active) | 4.61 µM (active) and 2 µM (active)
CN(C)CCc1c[nH]c2ccc(C[C@H]3COC(=O)N3)cc12 | inactive | inactive | inactive | 16.6 µM (active) | 20.9 µM (active) | 13.2 µM (active) | 7.43 µM (active) | – | 10.5 µM (active) | 9.35 µM (active) | 4.69 µM (active) | – | 12.9% | inactive | –
COc1nc(N)nc2c1ncn2[C@@H]1O[C@H](CO)[C@@H](O)[C@@H]1O | inactive | inactive | inactive | inactive | inactive | inactive | inactive | inactive | inactive | inactive | inactive | – | -9.37% | inactive | –
